The source of these data is PubChem BioAssay AID1220 (Sanford-Burnham Center for Chemical Genomics, 2008).

Among all 190,000 compounds or so, about 1,300 (0.68%) were called active. Rule as the data show it: active = inhibition above about 50%; inactive = the rest. The entries come from a sample that favours actives as a whole.

The target of this test is Mannose-6-phosphate isomerase (Homo sapiens) (UniProt P34949). Kind of test: human PMI inhibitors, high substrate, primary screen, biochemical, fluorescence intensity, high mannose 6-phosphate (AID 1220). Particulars: recombinant PMI enzyme, coupled fluorescence intensity; at 20 µM; hits give high values.
Chain of Mannose-6-phosphate isomerase (Homo sapiens) (P34949 whole entry, looked up): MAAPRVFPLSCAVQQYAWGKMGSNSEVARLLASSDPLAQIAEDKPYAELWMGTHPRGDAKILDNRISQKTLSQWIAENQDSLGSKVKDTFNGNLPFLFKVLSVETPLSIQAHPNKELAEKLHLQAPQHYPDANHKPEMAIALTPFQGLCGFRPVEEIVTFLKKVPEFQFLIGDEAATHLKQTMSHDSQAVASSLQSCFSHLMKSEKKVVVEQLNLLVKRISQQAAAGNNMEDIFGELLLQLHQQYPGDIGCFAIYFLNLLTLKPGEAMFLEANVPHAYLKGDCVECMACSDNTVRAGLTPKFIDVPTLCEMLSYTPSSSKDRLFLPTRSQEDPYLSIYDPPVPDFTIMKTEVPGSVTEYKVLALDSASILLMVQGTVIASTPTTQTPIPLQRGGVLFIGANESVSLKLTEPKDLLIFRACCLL
What is called inhibition is the drop in the measured response relative to a control, in per cent. Consider `CCOC(=O)N1CCN(C(=O)CSCc2ccc(Br)cc2)CC1`, for which the inhibition was 1.1% (inactive). In the case of `O=C(O)C1C(c2ccccc2)C(C(=O)Oc2ccccc2)C1c1ccccc1` (stereo not given) it was -2.4% (inactive); in that of `CCOc1cc(/C=C2\C(=O)N(CCc3ccc(OC)c(OC)c3)C(C)=C2C(=O)OC)ccc1O`, 50.6% (active); in that of `CC1(C)CC(=O)CC(C2(O)C(=O)N(Cc3ccccc3)c3ccccc32)O1` (stereo not given), 0.6% (inactive). The figure for `CCOC(=O)N1CCC(c2nc(C)sc2C(=O)O)CC1` is 1.2% (inactive); for `CN(c1ccccc1)S(=O)(=O)c1cccc(C(=O)OCC(=O)NCCCN2CCCC2=O)c1` it is -7.4% (inactive); for `CCCCCC(=O)Nc1cc2[nH]c(=O)cc(COC)c2cc1C` it is -2.7% (inactive). The figure for `Cc1n[nH]c(=S)n1/N=C/c1ccc(-c2ccccc2[N+](=O)[O-])o1` is 21.2% (inactive); for `CCc1ccc(N2CSC3=C(C#N)C(c4cccs4)CC(=O)N3C2)cc1` (stereo not given) it is -68.6% (inactive). Consider `CN(C)CC/C=C1\c2ccccc2Sc2ccc(Cl)cc21`, for which the inhibition is -12.5% (inactive).

Regarding `O=C(N/C(=C/c1cccs1)c1nc2ccccc2[nH]1)c1ccccc1`, the inhibition was -4.7% (inactive). In the case of `CCN(C(=O)CN1CCN(c2ccc(O)cc2)CC1)c1c(N)n(Cc2ccccc2)c(=O)[nH]c1=O` it was 51.6% (active).

Consider `Cc1ccc(/C=N\NC(=O)C2COc3cc4ccccc4cc3O2)o1` (stereo not given), for which the inhibition is 0.7% (inactive).

For the compound `O=c1[nH]c2ccccc2n2c(-c3ccncc3)nnc12`, the inhibition was 0.5% (inactive). In the case of `CCS(=O)(=O)NCCc1cc2cc(C)c(C)cc2[nH]c1=O` it was 0.4% (inactive); in that of `Cc1ccc(C)n1-c1ccccc1N`, 57.3% (active); in that of `CCN=c1scc(-c2ccco2)n1/N=C/c1ccc(OC)c(O)c1`, -17.3% (inactive). In the case of `CCOc1ccccc1C1N(c2ccc(OC)cc2)C(=O)C2CCCN21` (stereo not given) it was 2.6% (inactive); in that of `CC(=O)OCCNc1cc(SCc2ccco2)c2nonc2c1[N+](=O)[O-]`, 45.7% (inactive); in that of `Cc1nc(N)sc1-c1csc(N(C)c2ccc(O)cc2)n1`, 56.3% (active). Take `CCC(=O)NC(c1ccccc1OC)c1ccc2cccnc2c1O` (stereo not given): the inhibition was 50.2% (active).

Consider `CCOC(=O)c1cnc(SC2CC(=O)N(c3ccccc3)C2=O)nc1N` (stereo not given), for which the inhibition was 0.1% (inactive). For `COc1cccc(NCCC(=O)c2cccc([N+](=O)[O-])c2)c1`, the inhibition was 62.3% (active).

On to `CCCCn1c(NCc2ccccc2NS(=O)(=O)c2ccc(C)cc2)nc2ccccc21`, for which the inhibition is 15.2% (inactive).

Take `COc1ccc(OC)c(S(=O)(=O)Nc2ccccc2C)c1`: the inhibition was 10.8% (inactive). In the case of `CCOC(=O)N1CCN(C2=Nc3cccc4cccc2c34)CC1`, the inhibition was 58.5% (active). The figure for `Cc1ccc(C2CC(=O)N3CN(c4ccc(Br)cc4)CSC3=C2C#N)o1` (stereo not given) is -40.7% (inactive). The figure for `O=C1CC(N2CCN(c3ccc(O)cc3)CC2)C(=O)N1c1ccc2c(c1)OCO2` (stereo not given) is 60.4% (active). In the case of `COc1ccc(-c2nnn(CC(=O)N(CCCN3CCOCC3)C(C(=O)NC3CCCC3)c3ccco3)n2)cc1` (stereo not given) it was 8.7% (inactive). In the case of `CCOC(=O)c1c(C)n(C)c2ccc(O)c(CN3CCCCC3)c12`, the inhibition is 8.7% (inactive).

For the compound `Cc1nc(N2CCN(S(=O)(=O)c3cccc4nonc34)CC2)c2c3c(sc2n1)CCCC3`, the inhibition is 14.8% (inactive). In the case of `COC(=O)N/N=C/c1cc(Br)ccc1O` it was 13.6% (inactive); in that of `Cc1ccc(-c2nc(CN(CC3CCC3)CC3CCCO3)c(C)o2)s1` (stereo not given), 5.6% (inactive). The figure for `COc1ccc(C2Nc3ccccc3C(=O)N2NS(=O)(=O)c2ccc(C)cc2)cc1` (stereo not given) is 5.5% (inactive); for `COC(=O)/C=C1/N/C(=N\c2nc(C)cc(C)n2)N(c2cccc(C)c2)C1=O` it is 50.4% (active).

In the case of `COc1ccc(N)cc1-n1c(C)ccc1C`, the inhibition was 64.2% (active). In the case of `Cc1ccc2[nH]c(=O)c(-c3nc4cc(C)ccn4c3NCc3ccco3)cc2c1` it was 53.7% (active); in that of `CCCCC1(Cc2ccc(OC)c([N+](=O)[O-])c2)C(=O)N(c2ccccc2)N(c2ccccc2)C1=O`, 11% (inactive). The figure for `CCOC(=O)/C(C#N)=C1/C=CN(Cc2ccccc2)C=N1` is 1.1% (inactive). Consider `Cc1ccccc1-n1c(=O)c2ccccc2n2cnnc12`, for which the inhibition was 1.1% (inactive). In the case of `O=C(NCc1ccccn1)C(=O)NCC(c1ccco1)N1CCOCC1` (stereo not given), the inhibition was -8.8% (inactive).

Take `COCCSc1nnc(NC(=O)C2CCCCC2)s1`: the inhibition is -1.4% (inactive). Take `COc1cc2c(cc1NCc1ccc3c(c1)OCO3)oc1ccccc12`: the inhibition is 32.3% (inactive). Consider `c1cncc(-c2nnc(-c3cccnc3)nn2)c1`, for which the inhibition was 62.4% (active). Regarding `O=S(=O)(/N=C/c1c(O)ccc2ccccc12)c1cccs1`, the inhibition was 27.7% (inactive). Turning to `Cc1cc(NC(=O)C23CC4CC(C2)CC(n2cnc([N+](=O)[O-])n2)(C4)C3)no1`, the inhibition is 11.1% (inactive). As for `CCCCNC(=O)N(C)c1nc2ccccc2s1`, the inhibition was -3.1% (inactive). As for `CCn1c(SCC(=O)N/N=C/c2ccc(C)o2)nnc1-c1ccccc1`, the inhibition is 3.1% (inactive). Turning to `CCOC(=O)c1c(C)c(C(=O)NCc2cccnc2)c(C)n1C`, the inhibition is -0.6% (inactive).

Regarding `O=C(O)COc1ccc(/C=N/n2cnc3scc(-c4cccs4)c3c2=O)cc1`, the inhibition was -8.8% (inactive). The figure for `COc1ccc(OC)c(-n2c(=S)[nH]c3c(sc(=S)n3-c3ccccc3)c2=O)c1` is 9.2% (inactive); for `CCC(=O)Nc1cccc(NC(=O)CSc2nnc(-c3ccc(NS(C)(=O)=O)cc3)n2CC)c1` it is -2.3% (inactive). `Nc1nc(Cl)cc(Sc2ccc3ccccc3c2)n1`: the inhibition was 1% (inactive).

With `CCOC(=O)c1cc2c(ccn2C)n1Cc1ccc(C#N)cc1`, the inhibition is 35.1% (inactive). `CCc1ccc(C2=NN(S(C)(=O)=O)C(c3cccs3)C2)cc1` (stereo not given): the inhibition is 3.7% (inactive).

On to `COc1ccc(CN2CCN(C(=O)c3cc(OC)c(OC)c(OC)c3)CC2)cc1OC`, for which the inhibition was -8.2% (inactive). `O=C(CSc1ncccc1C(=O)O)c1ccccc1`: the inhibition was -60.9% (inactive).

Regarding `Cc1cccc(OCC(=O)N/N=C\c2cn(C)c3ccccc23)c1`, the inhibition was -0.8% (inactive). For `O=C1CN2NC(=S)N(c3ccc(Cl)cc3)C2=CN1c1ccc(Cl)cc1`, the inhibition is -2.8% (inactive). The figure for `COc1ccc(N2CCN(c3ccc(C(N)=O)cc3[N+](=O)[O-])CC2)cc1` is 16.5% (inactive); for `COc1ccc(Cn2cc(C(=O)c3ccccc3)c(=O)c3cc(OC)ccc32)cc1` it is 15.1% (inactive); for `Cc1ccc(CN2CCCNC2=O)cc1` it is -2.5% (inactive). With `O=C(O)CC1NC(=O)N(C2CCCCC2)C1=O` (stereo not given), the inhibition was -10% (inactive). The figure for `CC1(C)CC(=O)C(C2=NC(C)(C)Cc3ccccc32)=C(O)C1` is -9.5% (inactive); for `c1ccc2sc(N3CCOCC3)nc2c1` it is -4.3% (inactive).
